Legend:
Settings in all cases: concentration: 1 μM, replicates: in singlicate; n = 1
STK36 = system: STK36
STK39 = system: STK39
SYK = system: SYK
SgK110 = system: SgK110
TAK1 = system: T1, TAK1
T1 construct: gene MAP3K7

TAOK1 = system: TAOK1
TAOK2 = system: TAOK2
TAOK3 = system: TAOK3
TBK1 = system: TBK1
TEC = system: TEC
TESK1 = system: TESK1
TGFBR1 = system: TGFBR1
TGFBR2 = system: TGFBR2
TIE1 = system: TIE1
TIE2 = system: T2, TIE2
T2 construct: gene TEK

TLK1 = system: TLK1
TLK2 = system: TLK2
TNIK = system: TNIK
TNK1 = system: TNK1
TNK2 = system: TNK2
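Note: KINOMEscan kinase panel screen.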

Compound	%Inh (STK36) [%]	%Inh (STK39) [%]	%Inh (SYK) [%]	%Inh (SgK110) [%]	%Inh (TAK1) [%]	%Inh (TAOK1) [%]	%Inh (TAOK2) [%]	%Inh (TAOK3) [%]	%Inh (TBK1) [%]	%Inh (TEC) [%]	%Inh (TESK1) [%]	%Inh (TGFBR1) [%]	%Inh (TGFBR2) [%]	%Inh (TIE1) [%]	%Inh (TIE2) [%]	%Inh (TLK1) [%]	%Inh (TLK2) [%]	%Inh (TNIK) [%]	%Inh (TNK1) [%]	%Inh (TNK2) [%]
Cl.Cl.NC(CNC(=O)c1cc(Br)c(-c2ccnc3[nH]ccc23)s1)c1ccccc1 (centres unmarked) [GSK1322949]	0	5	27	0	36	66	3	44	20	1	37	10	32	33	6	31	12	59	14	10
CN(c1ccc(NC(=O)N2CCN(CCCN3CCOCC3)CC2)cc1)c1ccnc(Nc2ccc(CS(C)(=O)=O)cc2)n1.Cl [GW830899]	5	0	15	0	0	0	0	0	53	0	9	6	59	0	16	2	0	15	41	12
CC(C)c1nc(-c2cccc(NS(=O)(=O)c3c(F)cccc3F)c2)c(-c2ccnc(Nc3ccc(N4CCOCC4)nc3)n2)s1.Cl [GSK1723980]	100	10	69	0	81	0	0	0	18	80	100	93.1	92.4	92.5	97.2	16	0	12	100	98.5
Cc1ccc(O)cc1Nc1ccnc2cc(-c3ccc(CN4CCCCC4)o3)ccc12 [GW557777]	0	0	69	0	35	0	0	0	0	21	0	47	98	61	57	23	5	24	0	26
Cc1ccc(Nc2ccnc(Nc3ccc(C)c(F)c3)n2)cc1O.Cl [GW582868]	7	18	56	0	0	0	0	0	16	7	0	0	83	47	0	0	0	0	0	29
CN(C)c1ncnc2nc[nH]c12 [SKF-31736]	0	5	0	0	0	0	26	3	34	0	0	0	0	5	0	0	0	0	0	0
CS(=O)(=O)c1cccc(CNc2nc(Nc3ccc4c(c3)CCC(=O)N4)ncc2C(F)(F)F)c1	0	0	75	0	68	0	21	0	89	0	0	2	0	57	30	0	0	90.1	73	0
O=C(Nc1c(F)cccc1F)c1cc(C(=O)c2ccccc2F)c[nH]1 [GSK1326180]	0	0	22	0	0	0	0	0	3	7	10	0	6	0	0	0	0	20	8	8
CN1CCN(Cc2ccc(NC(=O)Nc3ccc(N(C)c4ccnc(Nc5ccc(CS(C)(=O)=O)cc5)n4)cc3)cc2)CC1.Cl [GW827654]	49	36	84	0	89	13	0	0	30	9	0	25	81	96.9	80	25	0	90.9	20	97.7
COc1cc(Nc2ccnc3cc(-c4ccncc4)ccc23)cc(OC)c1OC.Cl [GW494610]	9	11	0	0	0	0	0	0	0	5	73	63	59	19	15	0	0	89	40	28

Reference: paper PMC5540273 (PLoS ONE, 2017)
